# According to PubChem BioAssay:
# Results with a measured potency or affinity are listed apart. Records with an inconclusive call do not appear. Calls of active or inactive are those of the source. How the calls were made is not given here.
# Assay: IGROV1 cell killing – plate reader, dry powder samples, PAX8 inhibitor project, dose response (AID 743043);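 further: more negative means fewer viable cells or more cytotoxicity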
# Conditions: IGROV1 ovarian cancer cell cytotoxicity; series mostly up to 35 µM; activity change, negative = cytotoxicity: at the top concentration
row,Compound,"activity change, negative = cytotoxicity"
1,C[C@@H]1CN([C@@H](C)CO)C(=O)Cc2cc(NS(=O)(=O)c3ccc(Cl)cc3)ccc2O[C@H]1CN(C)Cc1ccc(C(F)(F)F)cc1,9.37% (inactive)
2,CNC[C@H]1Oc2ccc(NC(=O)NC(C)C)cc2CC(=O)N([C@@H](C)CO)C[C@@H]1C,6.46% (inactive)
3,Cc1ccc(S(=O)(=O)Nc2ccc3c(c2)C(=O)N([C@@H](C)CO)C[C@@H](C)[C@@H](CN(C)C)OCCCC[C@H](C)O3)cc1,9.22% (inactive)
4,CNC[C@@H]1Oc2ccc(NC(=O)NC(C)C)cc2CC(=O)N([C@@H](C)CO)C[C@@H]1C,-0.579% (inactive)
5,C[C@@H]1CN([C@@H](C)CO)S(=O)(=O)c2ccc(C#Cc3ccncc3)cc2O[C@@H]1CN(C)C(=O)C1CCCCC1,2.64% (inactive)

# Assay: OVCAR-3 cell viability loss – plate reader, dry powder samples, PAX8 inhibitor project, dose response (AID 743044)
# Conditions: NIH:OVCAR-3 ovarian cancer cell viability; max activity: at 35 µM, active compounds read low unless noted; series mostly up to 50 µM; activity change, negative = cytotoxicity: at the top concentration
row,Compound,max activity
1,C[C@@H]1CN([C@@H](C)CO)C(=O)Cc2cc(NS(=O)(=O)c3ccc(Cl)cc3)ccc2O[C@H]1CN(C)Cc1ccc(C(F)(F)F)cc1,"14.3% [at 0.26 µM, active compounds read low] (inactive)"
2,CNC[C@H]1Oc2ccc(NC(=O)NC(C)C)cc2CC(=O)N([C@@H](C)CO)C[C@@H]1C,"12.2% [at 2.1 µM, active compounds read low] (inactive)"
3,Cc1ccc(S(=O)(=O)Nc2ccc3c(c2)C(=O)N([C@@H](C)CO)C[C@@H](C)[C@@H](CN(C)C)OCCCC[C@H](C)O3)cc1,"20.9% [at 0.26 µM, active compounds read low] (inactive)"
4,CNC[C@@H]1Oc2ccc(NC(=O)NC(C)C)cc2CC(=O)N([C@@H](C)CO)C[C@@H]1C,"22.5% [at 0.5 µM, active compounds read low] (inactive)"
5,C[C@@H]1CN([C@@H](C)CO)S(=O)(=O)c2ccc(C#Cc3ccncc3)cc2O[C@@H]1CN(C)C(=O)C1CCCCC1,"-17.5% [at 1 µM, active compounds read low] (inactive)"

# Assay: toxicity toward immortalized ovarian surface epithelium – cell-based, plate reader, dry powder samples, cytotoxicity control for PAX8 inhibitor project, dose response (AID 743045);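 further: 0% = neutral control median and -100% = positive control median; more negative values mean more cell killing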
# Conditions: IOSE-T80 ovarian epithelial cells; series mostly up to 35 µM; activity change, negative = cytotoxicity: at the top concentration
row,Compound,"activity change, negative = cytotoxicity"
1,C[C@@H]1CN([C@@H](C)CO)C(=O)Cc2cc(NS(=O)(=O)c3ccc(Cl)cc3)ccc2O[C@H]1CN(C)Cc1ccc(C(F)(F)F)cc1,8.07% (inactive)
2,CNC[C@H]1Oc2ccc(NC(=O)NC(C)C)cc2CC(=O)N([C@@H](C)CO)C[C@@H]1C,6.95% (inactive)
3,Cc1ccc(S(=O)(=O)Nc2ccc3c(c2)C(=O)N([C@@H](C)CO)C[C@@H](C)[C@@H](CN(C)C)OCCCC[C@H](C)O3)cc1,-1.47% (inactive)
4,CNC[C@@H]1Oc2ccc(NC(=O)NC(C)C)cc2CC(=O)N([C@@H](C)CO)C[C@@H]1C,9.53% (inactive)
5,C[C@@H]1CN([C@@H](C)CO)S(=O)(=O)c2ccc(C#Cc3ccncc3)cc2O[C@@H]1CN(C)C(=O)C1CCCCC1,1.37% (inactive)

# Assay: A2780 cell killing – plate reader, dry powder samples, cytotoxicity control, dose response (AID 743046);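 further: 0% = neutral control wells and -100% = cytotoxic reference compound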
# Conditions: A2780 ovarian cancer cytotoxicity; series mostly up to 35 µM; activity change, negative = cytotoxicity: at the top concentration
row,Compound,"activity change, negative = cytotoxicity"
1,C[C@@H]1CN([C@@H](C)CO)C(=O)Cc2cc(NS(=O)(=O)c3ccc(Cl)cc3)ccc2O[C@H]1CN(C)Cc1ccc(C(F)(F)F)cc1,15.9% (inactive)
2,CNC[C@H]1Oc2ccc(NC(=O)NC(C)C)cc2CC(=O)N([C@@H](C)CO)C[C@@H]1C,11.8% (inactive)
3,Cc1ccc(S(=O)(=O)Nc2ccc3c(c2)C(=O)N([C@@H](C)CO)C[C@@H](C)[C@@H](CN(C)C)OCCCC[C@H](C)O3)cc1,-6.59% (inactive)
4,CNC[C@@H]1Oc2ccc(NC(=O)NC(C)C)cc2CC(=O)N([C@@H](C)CO)C[C@@H]1C,14% (inactive)
5,C[C@@H]1CN([C@@H](C)CO)S(=O)(=O)c2ccc(C#Cc3ccncc3)cc2O[C@@H]1CN(C)C(=O)C1CCCCC1,-7.74% (inactive)

# Assay: OVCAR8 cell viability loss – plate reader, dry powder samples, PAX8 project, dose response (AID 743197)
# Conditions: series mostly up to 35 µM; activity change, negative = cytotoxicity: at the top concentration
row,Compound,"activity change, negative = cytotoxicity"
1,C[C@@H]1CN([C@@H](C)CO)C(=O)Cc2cc(NS(=O)(=O)c3ccc(Cl)cc3)ccc2O[C@H]1CN(C)Cc1ccc(C(F)(F)F)cc1,17.4% (inactive)
2,CNC[C@H]1Oc2ccc(NC(=O)NC(C)C)cc2CC(=O)N([C@@H](C)CO)C[C@@H]1C,19.1% (inactive)
3,Cc1ccc(S(=O)(=O)Nc2ccc3c(c2)C(=O)N([C@@H](C)CO)C[C@@H](C)[C@@H](CN(C)C)OCCCC[C@H](C)O3)cc1,23.7% [at 16 µM] (inactive)
4,CNC[C@@H]1Oc2ccc(NC(=O)NC(C)C)cc2CC(=O)N([C@@H](C)CO)C[C@@H]1C,19.4% (inactive)
5,C[C@@H]1CN([C@@H](C)CO)S(=O)(=O)c2ccc(C#Cc3ccncc3)cc2O[C@@H]1CN(C)C(=O)C1CCCCC1,-2.13% (inactive)
